PGC1a acetyl inh = inhibitors of PGC1a acetylation signal, primary screen, cell-based, U2OS, AlphaScreen, inhibitor mode; AlphaScreen anti-acetyl-lysine; with virally co-expressed GCN5 acetyltransferase; inhibition, % at 15.6 µM; 350,000 tested, 0.17% active;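 active = every replicate shows inhibition of at least 40%; inconclusive = mean inhibition at least 40% but some replicate below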
HIV Env fusion = inhibitors of HIV-1 Env-driven cell-cell fusion, primary screen, HeLa-JRFL effector, CEM21 target cells, luciferase. 360,000 tested, 1.1% active. inhibition, % at 12.3 µM;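 active = mean replicate inhibition score of at least 50 and every replicate individually at or above 50; inconclusive = only one of the two criteria met; inactive = mean below 50 and not all replicates reaching 50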
GSIS activator = GLuc luminescence reporter in INS-1E cells, primary screen for activators of glucose-dependent secretion of insulin; INS-1E GLuc reporter insulin secretion, 2-3 h; activation, % at 16.6 µM; 370,000 tested, 0.61% active; AID 743287, 2014;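 active = lowest replicate activation of at least 40%, so every replicate reaches that level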
F508del corr = F508del CFTR correction, initial screen, CFBE line, single point; 350,000 tested, 0.36% active; CFBE cells, YFP halide quenching; stimulated with forskolin plus potentiator P3; % fluorescence drop versus neutral controls; activity (quench increase), % at 7.58 µM; AID 720511, 2013;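 active = mean added fluorescence quench of at least 8% versus neutral control, with both replicates also reaching 8%; inconclusive = only one of the mean or replicate conditions met; inactive = mean below 8% and not both replicates reaching 8%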;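 also: cells transiently co-express mutant CFTR-F508del with the halide-sensitive YFP; corrector assay measuring rescue of mutant channel to the surface after 24 h compound exposure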
PAX8 inh HTS = inhibitors of PAX8-driven TPO luciferase reporter, primary screen, RMG-I cells, single concentration | SteadyGlo, 24 h | inhibition, % at 12.6 µM | 360,000 tested, 1.2% active | AID 652154, 2013;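 active = mean replicate inhibition at least 60% with every replicate also reaching 60%; inconclusive = only one of the two criteria is met; inactive = mean below 60% and not all replicates reaching 60%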;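 also: luciferase light reporting Pax8 driven TPO promoter activity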
EWS-Fli inh = EWS/Fli-driven NR0B1 reporter inhibitors, primary screen, A673 cells, NR0B1 luciferase, luminescence, MLPCN library; viability-normalised; inhibition, % at 12.6 µM; 350,000 tested, 0.67% active;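 active = mean inhibition of at least 50% after viability correction, with every replicate also passing that limit; inconclusive = mean reaches 50% but only one of two replicates passes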;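 also: firefly luciferase signal divided by Alamar Blue viability fluorescence both relative to DMSO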
Of the large screens only hits and unclear results are named; the others gave an inactive call; [ ] = dose if it differs, or a comment. Only some compounds are listed: those with a hit (about 2.7% of all), similar ones and a draw of the others.

C[C@H]1CCCCO[C@H](CN(C)C(=O)Nc2cccc3ccccc23)[C@@H](C)CN([C@@H](C)CO)C(=O)c2cc(NC(=O)CCC(F)(F)F)ccc2O1	PAX8 inh HTS 70.6
Cc1ccc(NC(=O)c2ccc(CN3CCc4ccccc4C3)cc2)cc1	HIV Env fusion 93 (no result: GSIS activator, F508del corr, PAX8 inh HTS, EWS-Fli inh)
COc1ccc(CN(C)CC(O)COc2ccc(-c3ccccc3)cc2)cc1OC (configuration not stated)	none (no result: PGC1a acetyl inh)
COc1cccc(C(=O)OCC(=O)N2CCc3ccccc32)c1OC	none
COc1ccc(/C=C2/SC(=S)N(CCCC(=O)Nc3ccc(O)cc3)C2=O)cc1	none
COc1ccccc1-n1cnc2sc(C)c(C)c2c1=O	GSIS activator 59
CCC[C@H](CN[C@@H](CNC)[C@H](C)CC)NCCc1cc(C(F)(F)F)cc(C(F)(F)F)c1	PAX8 inh HTS 97.1, EWS-Fli inh 51.5
COc1ccc2oc(C)c(C(=O)c3ccc([N+](=O)[O-])cc3)c2c1	PAX8 inh HTS 93 (no result: PGC1a acetyl inh, HIV Env fusion)
CC(C)NC(=O)N(C)C[C@@H]1Oc2ncc(-c3ccccc3F)cc2C(=O)N([C@H](C)CO)C[C@H]1C	none (no result: HIV Env fusion)
COc1ccc(CC(=O)OCC(=O)Nc2cccc(C(C)=O)c2)cc1OC	GSIS activator 59.2 (no result: HIV Env fusion)
C/C=C/c1ccc([C@@H]2[C@@H](CO)N(C(=O)c3cnccn3)C23CN(C(C)=O)C3)cc1	none (no result: HIV Env fusion)
CO[C@H]1CN(C)C(=O)c2ccc(NC(C)=O)cc2OC[C@@H](C)N(C(=O)C2CCOCC2)C[C@@H]1C	none (no result: HIV Env fusion, PAX8 inh HTS)
O=C(C[C@H]1C[C@@H]2c3cc(NC(=O)CC4CC4)ccc3O[C@@H]2[C@@H](CO)O1)NCC(F)(F)F	none
CC(=O)NC(c1cccc(F)c1)c1nc(-c2cccc(C(C)C)c2)cs1 (configuration not stated)	PGC1a acetyl inh 100
O=c1[nH]cnc2ncc(-c3ccc(O)cc3)nc12	PAX8 inh HTS 68.9
C=CCNC(=O)[C@H]1[C@@H]2C(=O)O[C@@H](c3ccccc3)[C@@H](c3ccccc3)N2[C@@H](c2ccc(O)cc2)[C@]12C(=O)N(C(=O)OCCOC)c1ccc(C#CCC(C(=O)OC)C(=O)OC)cc12	none (no result: PGC1a acetyl inh, GSIS activator)
C[C@@H]1CN([C@@H](C)CO)C(=O)c2cc(-c3ccccc3)cnc2O[C@@H]1CN(C)C(=O)c1ccccn1	none (no result: PAX8 inh HTS)
COc1ccc(NC(=O)Nc2ccc3c(c2)C(=O)N([C@@H](C)CO)C[C@@H](C)[C@H](CN(C)C)OCCCC[C@@H](C)O3)cc1	none
Cc1ccc(C(=O)N2CCN3C(=O)c4ccccc4C23c2ccccc2)cc1 (configuration not stated)	GSIS activator 42
O=C(C1CC1)N1C[C@@H]2[C@H](c3ccccc31)[C@H](CO)N2C(=O)c1cccc(F)c1	none (no result: HIV Env fusion)
CN1[C@@H]2Cn3c(ccc(-c4ccccc4)c3=O)[C@H]1[C@@H](C(=O)NC1CCCCC1)[C@@H]2CO	PAX8 inh HTS 89 (no result: PGC1a acetyl inh, HIV Env fusion)
CCCN(C)C[C@H]1OCCCC[C@H](C)Oc2ccc(NC(=O)CCC(F)(F)F)cc2C(=O)N([C@H](C)CO)C[C@@H]1C	none
Cc1ccccc1C(=O)NCCCNC(=O)c1cnccn1	none (no result: PGC1a acetyl inh)
CCCNC(=O)C[C@@H]1CC[C@H]2[C@H](COc3ccc(NC(=O)c4cscn4)cc3C(=O)N2C)O1	none (no result: HIV Env fusion)
COc1cccc(C(=O)Nc2ccc3c(c2)C(=O)N(C)[C@H]2CC[C@H](CC(=O)NCc4ccccc4F)O[C@H]2CO3)c1	none (no result: HIV Env fusion)
O=C(COC(=O)Cc1ccc(Br)cc1)NCc1ccccc1	none
C[C@@H](O)C#Cc1ccc2c(c1)O[C@H](CN(C)Cc1ccc(-c3ccccc3)cc1)[C@@H](C)CN([C@@H](C)CO)S2(=O)=O	PAX8 inh HTS 103 (no result: HIV Env fusion)
O=C(CC1CC1)Nc1ccc2c(c1)[C@H]1C[C@H](CC(=O)N3CCc4ccccc4C3)O[C@H](CO)[C@H]1O2	none (no result: HIV Env fusion, PAX8 inh HTS)
O=S(=O)(NCC1CCCO1)c1ccc(Oc2ccccc2)cc1 (configuration not stated)	HIV Env fusion 57.1 (no result: F508del corr, PAX8 inh HTS, EWS-Fli inh)
CCCC[C@@H](O)C1=C(COc2ccccc2)C[C@H]2C(=O)N(Cc3ccccc3)C(=O)[C@H]2[C@H]1CO	none (no result: GSIS activator, PAX8 inh HTS)
CC(C)N1CCc2c(sc(NC(=O)c3ccc([N+](=O)[O-])o3)c2C(N)=O)C1	HIV Env fusion 106, F508del corr 15, PAX8 inh HTS 96 (no result: PGC1a acetyl inh)
CS(=O)(=O)Nc1ccc2c(c1)[C@@H]1C[C@@H](CC(=O)NCc3ccccc3)O[C@H](CO)[C@@H]1O2	none
O=C(Nc1ccc(F)cc1)N1[C@@H]2CNC[C@H]1C2c1ccc(/C=C/c2ccccc2)cc1 (some centres not stated)	none (no result: HIV Env fusion, PAX8 inh HTS, EWS-Fli inh)
Cc1ccc(NC(=O)c2ccc(OCC3CCCO3)cc2)cc1Cl (configuration not stated)	HIV Env fusion 70 (no result: PGC1a acetyl inh)
COc1cccc(S(=O)(=O)N(C)C[C@H]2Oc3cc(C#CCC(C)C)ccc3S(=O)(=O)N([C@@H](C)CO)C[C@H]2C)c1	HIV Env fusion 71.3[16.7 µM] (no result: PAX8 inh HTS)
CCOC(=O)c1cc(=O)n2[nH]c(-c3ccc(C)cc3)cc2n1	none (no result: HIV Env fusion, GSIS activator, F508del corr, PAX8 inh HTS, EWS-Fli inh)
Cc1ccc(Nc2nc(N)c([N+](=O)[O-])c(N3CCCC(C)C3)n2)cc1C (configuration not stated)	GSIS activator 60.0 (no result: PGC1a acetyl inh, HIV Env fusion, F508del corr, PAX8 inh HTS, EWS-Fli inh)
Cc1ccc(NC(=O)c2ccc(OCC3CCCO3)cc2)c(C)c1 (configuration not stated)	none (no result: PGC1a acetyl inh, F508del corr, EWS-Fli inh)
C[C@@H]1CN([C@@H](C)CO)C(=O)Cc2cc(NC(=O)c3ccncc3)ccc2O[C@@H]1CN(C)Cc1ccc(-c2ccccc2)cc1	PAX8 inh HTS 102
COC(=O)c1ccc(C(=O)NC2CCCc3c2cnn3-c2ccc(C)c(C)c2)cc1 (configuration not stated)	HIV Env fusion 72, F508del corr 10 (no result: EWS-Fli inh)
CCOc1ccc(N(C)S(=O)(=O)c2ccc3[nH]cc(C(=O)NCCOC)c(=O)c3c2)cc1	GSIS activator 65.9
CNC[C@@H]1Oc2c(NC(=O)C3CC3)cccc2C(=O)N([C@@H](C)CO)C[C@H]1C	none
CC1(C)CC(=O)C(C=NC2CCCCC2)=C(O)C1	none (no result: HIV Env fusion, F508del corr, PAX8 inh HTS, EWS-Fli inh)
CC1CCCN(S(=O)(=O)c2ccc(NC(=O)Cc3ccc(S(=O)(=O)N4CCOCC4)s3)cc2)C1 (configuration not stated)	none (no result: PGC1a acetyl inh, HIV Env fusion)
COc1ccc(CC2C(=O)NC(C)C(=O)N(C)C3Cc4ccc(cc4)Oc4cc(ccc4O)CC(C(=O)NC(C)C(=O)NC(C)C(=O)N2C)N(C)C3=O)cc1 (configuration not stated)	PGC1a acetyl inh 70, HIV Env fusion 77, PAX8 inh HTS 110, EWS-Fli inh 66
CCCCCCCn1c2c(c(=N)c3c1CCC3)CCCC2	HIV Env fusion 72, PAX8 inh HTS 94, EWS-Fli inh 63 (no result: GSIS activator)
COc1ccc(C(=O)OCC(=O)N2C(C)CCCC2C)cc1S(=O)(=O)N1CCOCC1 (configuration not stated)	F508del corr 11 (no result: GSIS activator)
CC(=O)Nc1ccc(NC(=O)COc2cccc3c2OC(C)(C)C3)cc1	F508del corr 11
O=C(c1ccc(Cl)cc1)C(Cn1cncn1)C(Sc1ccccc1)c1ccccc1 (configuration not stated)	PGC1a acetyl inh 61.3 (no result: HIV Env fusion, GSIS activator, F508del corr, PAX8 inh HTS, EWS-Fli inh)

Bioassay records from PubChem.
